The nature of the assay: chemical genetic growth profiling, strain panel (AID 1159580).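 Also: tested at 20 µM; growth read once vehicle control cultures reached saturation at 30 °C; 1 = growth at the plate median or of vehicle wells; lower values mean less growth of the strain.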 To be noted: S. cerevisiae deletion strains, growth OD.

Screen size: about 5,500 compounds; about 2,000 (36%) were called active. Roughly 18% stayed inconclusive and do not appear here. Some of the results follow. Unmarked numbers belong to inactive results. Rule as the data show it: active = normalized growth mostly below about 0.91 (no sharp cut-off); inconclusive = no clear call, values can overlap the other calls; inactive = mostly above about 0.92.

For `CC(C)[C@@H]1NC(=O)[C@H](CCCCN)NC(=O)[C@@H](Cc2c[nH]c3ccccc23)NC(=O)[C@H](Cc2ccc(O)cc2)NC(=O)[C@H](C)N(C)C(=O)[C@H](Cc2ccccc2)NC1=O`, the normalized growth was 0.981 (locus YAL040C, strain CLN3, hits give low values); 0.988 (locus YCL061C, strain MRC1 (second series), hits give low values); 0.995 (locus YDR363W, strain ESC2, hits give low values); 1.01 (locus YER002W, strain NOP16, hits give low values); 0.994 (locus YMR263W, strain SAP30, hits give low values); 0.879 (active) (locus YMR307W, strain GAS1, hits give low values). Besides, the normalized growth is 0.988 (locus YNL175C, strain NOP13, hits give low values); 0.988 (locus YNL197C, strain WHI3, hits give low values); 1 (locus YNL224C, strain SQS1, hits give low values); 0.984 (locus YNL322C, strain KRE1, hits give low values); 0.989 (locus YOR083W, strain WHI5 (second series), hits give low values).
